Assays:
Assay in all cases: log2 ratio of Biotin-Ahx-Ub-VS probe labelling (fragment/DMSO); higher = less target engagement (more negative = stronger competition), active = hit call of the paper (q ≤ 0.05, log2 ratio ≤ -1)
Settings in all cases: compound concentration: 200 uM; treatment time: 3 h
[1] = target: USP34 (UniProt Q70CQ2)
In short: (§1)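 The table lists average log2 ratios of fragment over vehicle, from an unpaired t-test on global-median-normalised Spectronaut label-free quantities. Proteins with ≥2 unique peptides were used. Samples were HEK293T lysate (495 µg) treated in triplicate with fragment at 200 µM or vehicle for 3 h, then with Biotin-Ahx-Ub-VS (0.5 µM final) for 1 h, with labelled DUBs NeutrAvidin-enriched and run by diaPASEF LC-MS/MS.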

[2] = target: T1, USP36 (UniProt Q9P275)
T1 sequence (whole entry): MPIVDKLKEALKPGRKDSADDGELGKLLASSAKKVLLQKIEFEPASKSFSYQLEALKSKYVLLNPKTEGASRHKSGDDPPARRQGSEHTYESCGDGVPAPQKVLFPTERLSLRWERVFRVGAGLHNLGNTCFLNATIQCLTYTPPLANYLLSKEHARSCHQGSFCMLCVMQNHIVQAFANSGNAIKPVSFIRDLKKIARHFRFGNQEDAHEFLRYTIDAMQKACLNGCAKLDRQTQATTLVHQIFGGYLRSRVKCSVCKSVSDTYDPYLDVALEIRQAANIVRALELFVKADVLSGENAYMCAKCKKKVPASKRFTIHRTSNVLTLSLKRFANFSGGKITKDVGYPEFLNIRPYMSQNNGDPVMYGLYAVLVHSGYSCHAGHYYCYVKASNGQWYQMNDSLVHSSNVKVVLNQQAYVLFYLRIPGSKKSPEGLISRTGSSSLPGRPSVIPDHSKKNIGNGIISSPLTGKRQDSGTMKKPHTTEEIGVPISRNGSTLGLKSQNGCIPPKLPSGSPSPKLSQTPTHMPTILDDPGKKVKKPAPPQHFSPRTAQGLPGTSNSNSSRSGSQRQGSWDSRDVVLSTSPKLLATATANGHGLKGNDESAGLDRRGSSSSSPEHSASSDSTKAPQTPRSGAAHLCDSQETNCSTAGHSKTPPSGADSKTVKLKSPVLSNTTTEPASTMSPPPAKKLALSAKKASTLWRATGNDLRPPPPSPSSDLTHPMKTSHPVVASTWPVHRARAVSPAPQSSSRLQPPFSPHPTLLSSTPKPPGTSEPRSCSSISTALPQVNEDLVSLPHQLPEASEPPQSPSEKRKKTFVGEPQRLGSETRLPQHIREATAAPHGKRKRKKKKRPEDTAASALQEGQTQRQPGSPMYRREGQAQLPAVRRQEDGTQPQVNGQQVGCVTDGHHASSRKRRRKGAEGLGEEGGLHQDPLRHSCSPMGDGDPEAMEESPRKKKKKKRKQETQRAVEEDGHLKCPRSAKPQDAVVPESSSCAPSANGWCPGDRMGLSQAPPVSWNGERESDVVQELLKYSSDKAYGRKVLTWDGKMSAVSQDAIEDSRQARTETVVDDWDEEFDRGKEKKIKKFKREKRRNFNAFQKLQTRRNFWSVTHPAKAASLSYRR
In short: as §1

[3] = target: T2, USP38 (UniProt Q8NB14)
T2 sequence (whole entry): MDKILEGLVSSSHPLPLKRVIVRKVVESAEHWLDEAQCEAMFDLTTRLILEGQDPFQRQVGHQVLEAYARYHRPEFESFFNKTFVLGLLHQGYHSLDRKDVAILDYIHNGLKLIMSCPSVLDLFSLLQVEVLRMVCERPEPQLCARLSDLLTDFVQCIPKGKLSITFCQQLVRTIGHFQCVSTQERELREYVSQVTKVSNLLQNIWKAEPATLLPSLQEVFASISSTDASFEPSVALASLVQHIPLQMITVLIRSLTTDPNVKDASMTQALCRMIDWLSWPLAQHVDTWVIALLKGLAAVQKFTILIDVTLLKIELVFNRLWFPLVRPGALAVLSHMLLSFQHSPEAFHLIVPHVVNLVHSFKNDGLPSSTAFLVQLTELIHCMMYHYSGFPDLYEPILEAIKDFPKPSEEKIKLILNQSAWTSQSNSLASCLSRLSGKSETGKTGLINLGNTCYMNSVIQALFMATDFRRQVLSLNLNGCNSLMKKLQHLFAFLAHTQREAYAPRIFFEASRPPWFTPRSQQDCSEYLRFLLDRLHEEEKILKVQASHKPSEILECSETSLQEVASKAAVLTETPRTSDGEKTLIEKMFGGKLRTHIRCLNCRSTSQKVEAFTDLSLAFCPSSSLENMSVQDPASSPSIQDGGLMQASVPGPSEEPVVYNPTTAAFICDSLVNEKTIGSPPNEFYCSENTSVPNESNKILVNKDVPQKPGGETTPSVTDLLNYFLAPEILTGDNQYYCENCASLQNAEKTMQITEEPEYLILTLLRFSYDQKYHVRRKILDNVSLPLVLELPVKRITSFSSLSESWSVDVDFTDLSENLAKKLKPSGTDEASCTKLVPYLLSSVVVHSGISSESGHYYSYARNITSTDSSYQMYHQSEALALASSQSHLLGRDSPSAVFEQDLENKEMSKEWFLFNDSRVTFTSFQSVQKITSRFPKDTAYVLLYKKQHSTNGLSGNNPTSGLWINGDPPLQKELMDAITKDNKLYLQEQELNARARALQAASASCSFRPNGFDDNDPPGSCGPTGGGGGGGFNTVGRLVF
In short: as §1

[4] = target: T3, USP39 (UniProt Q53GS9)
T3 sequence (whole entry): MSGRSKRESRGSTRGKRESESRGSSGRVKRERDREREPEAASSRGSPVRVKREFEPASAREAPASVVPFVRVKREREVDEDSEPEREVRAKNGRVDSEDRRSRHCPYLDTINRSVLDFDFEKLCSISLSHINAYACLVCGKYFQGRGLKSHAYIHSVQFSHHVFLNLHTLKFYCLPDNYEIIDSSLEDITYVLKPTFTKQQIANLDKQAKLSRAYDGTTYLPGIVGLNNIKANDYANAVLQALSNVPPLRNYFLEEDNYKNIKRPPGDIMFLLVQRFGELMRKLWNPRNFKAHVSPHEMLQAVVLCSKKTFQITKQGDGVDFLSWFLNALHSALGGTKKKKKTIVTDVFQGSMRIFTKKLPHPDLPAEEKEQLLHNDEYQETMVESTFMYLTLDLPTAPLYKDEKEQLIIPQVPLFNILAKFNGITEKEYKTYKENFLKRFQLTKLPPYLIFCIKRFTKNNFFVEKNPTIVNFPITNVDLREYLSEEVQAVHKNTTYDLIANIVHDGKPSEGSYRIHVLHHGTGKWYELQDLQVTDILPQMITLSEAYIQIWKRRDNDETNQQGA
In short: as §1

[5] = target: T4, USP4 (UniProt Q13107)
T4 sequence (whole entry): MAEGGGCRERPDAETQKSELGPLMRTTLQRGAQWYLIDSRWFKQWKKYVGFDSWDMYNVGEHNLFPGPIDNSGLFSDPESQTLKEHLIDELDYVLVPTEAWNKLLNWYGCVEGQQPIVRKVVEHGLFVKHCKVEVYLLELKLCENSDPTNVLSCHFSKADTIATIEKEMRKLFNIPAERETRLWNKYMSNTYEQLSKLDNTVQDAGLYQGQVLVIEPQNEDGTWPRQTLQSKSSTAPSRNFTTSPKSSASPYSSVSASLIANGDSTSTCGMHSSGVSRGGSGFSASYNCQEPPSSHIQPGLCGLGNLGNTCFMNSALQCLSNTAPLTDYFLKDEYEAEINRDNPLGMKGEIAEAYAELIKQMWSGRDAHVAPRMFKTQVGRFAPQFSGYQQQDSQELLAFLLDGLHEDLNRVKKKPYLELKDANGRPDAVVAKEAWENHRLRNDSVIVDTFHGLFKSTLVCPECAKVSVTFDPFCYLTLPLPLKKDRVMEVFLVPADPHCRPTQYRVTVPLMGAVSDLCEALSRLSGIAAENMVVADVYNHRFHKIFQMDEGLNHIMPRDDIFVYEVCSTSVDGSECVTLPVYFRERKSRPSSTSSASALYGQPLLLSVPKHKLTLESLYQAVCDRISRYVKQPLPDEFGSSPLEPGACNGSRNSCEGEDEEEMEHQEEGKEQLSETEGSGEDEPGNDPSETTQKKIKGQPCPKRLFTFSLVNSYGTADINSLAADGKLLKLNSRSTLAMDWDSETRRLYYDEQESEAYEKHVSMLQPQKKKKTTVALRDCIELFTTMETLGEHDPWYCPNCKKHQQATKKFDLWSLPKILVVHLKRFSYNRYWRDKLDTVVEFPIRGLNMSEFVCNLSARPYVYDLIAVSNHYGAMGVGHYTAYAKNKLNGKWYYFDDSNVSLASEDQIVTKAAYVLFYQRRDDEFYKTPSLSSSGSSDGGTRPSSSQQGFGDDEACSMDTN
In short: as §1

Measured: log2 ratio of Biotin-Ahx-Ub-VS probe labelling

Chain of USP34 (Q70CQ2 whole entry, the tested form may be a part): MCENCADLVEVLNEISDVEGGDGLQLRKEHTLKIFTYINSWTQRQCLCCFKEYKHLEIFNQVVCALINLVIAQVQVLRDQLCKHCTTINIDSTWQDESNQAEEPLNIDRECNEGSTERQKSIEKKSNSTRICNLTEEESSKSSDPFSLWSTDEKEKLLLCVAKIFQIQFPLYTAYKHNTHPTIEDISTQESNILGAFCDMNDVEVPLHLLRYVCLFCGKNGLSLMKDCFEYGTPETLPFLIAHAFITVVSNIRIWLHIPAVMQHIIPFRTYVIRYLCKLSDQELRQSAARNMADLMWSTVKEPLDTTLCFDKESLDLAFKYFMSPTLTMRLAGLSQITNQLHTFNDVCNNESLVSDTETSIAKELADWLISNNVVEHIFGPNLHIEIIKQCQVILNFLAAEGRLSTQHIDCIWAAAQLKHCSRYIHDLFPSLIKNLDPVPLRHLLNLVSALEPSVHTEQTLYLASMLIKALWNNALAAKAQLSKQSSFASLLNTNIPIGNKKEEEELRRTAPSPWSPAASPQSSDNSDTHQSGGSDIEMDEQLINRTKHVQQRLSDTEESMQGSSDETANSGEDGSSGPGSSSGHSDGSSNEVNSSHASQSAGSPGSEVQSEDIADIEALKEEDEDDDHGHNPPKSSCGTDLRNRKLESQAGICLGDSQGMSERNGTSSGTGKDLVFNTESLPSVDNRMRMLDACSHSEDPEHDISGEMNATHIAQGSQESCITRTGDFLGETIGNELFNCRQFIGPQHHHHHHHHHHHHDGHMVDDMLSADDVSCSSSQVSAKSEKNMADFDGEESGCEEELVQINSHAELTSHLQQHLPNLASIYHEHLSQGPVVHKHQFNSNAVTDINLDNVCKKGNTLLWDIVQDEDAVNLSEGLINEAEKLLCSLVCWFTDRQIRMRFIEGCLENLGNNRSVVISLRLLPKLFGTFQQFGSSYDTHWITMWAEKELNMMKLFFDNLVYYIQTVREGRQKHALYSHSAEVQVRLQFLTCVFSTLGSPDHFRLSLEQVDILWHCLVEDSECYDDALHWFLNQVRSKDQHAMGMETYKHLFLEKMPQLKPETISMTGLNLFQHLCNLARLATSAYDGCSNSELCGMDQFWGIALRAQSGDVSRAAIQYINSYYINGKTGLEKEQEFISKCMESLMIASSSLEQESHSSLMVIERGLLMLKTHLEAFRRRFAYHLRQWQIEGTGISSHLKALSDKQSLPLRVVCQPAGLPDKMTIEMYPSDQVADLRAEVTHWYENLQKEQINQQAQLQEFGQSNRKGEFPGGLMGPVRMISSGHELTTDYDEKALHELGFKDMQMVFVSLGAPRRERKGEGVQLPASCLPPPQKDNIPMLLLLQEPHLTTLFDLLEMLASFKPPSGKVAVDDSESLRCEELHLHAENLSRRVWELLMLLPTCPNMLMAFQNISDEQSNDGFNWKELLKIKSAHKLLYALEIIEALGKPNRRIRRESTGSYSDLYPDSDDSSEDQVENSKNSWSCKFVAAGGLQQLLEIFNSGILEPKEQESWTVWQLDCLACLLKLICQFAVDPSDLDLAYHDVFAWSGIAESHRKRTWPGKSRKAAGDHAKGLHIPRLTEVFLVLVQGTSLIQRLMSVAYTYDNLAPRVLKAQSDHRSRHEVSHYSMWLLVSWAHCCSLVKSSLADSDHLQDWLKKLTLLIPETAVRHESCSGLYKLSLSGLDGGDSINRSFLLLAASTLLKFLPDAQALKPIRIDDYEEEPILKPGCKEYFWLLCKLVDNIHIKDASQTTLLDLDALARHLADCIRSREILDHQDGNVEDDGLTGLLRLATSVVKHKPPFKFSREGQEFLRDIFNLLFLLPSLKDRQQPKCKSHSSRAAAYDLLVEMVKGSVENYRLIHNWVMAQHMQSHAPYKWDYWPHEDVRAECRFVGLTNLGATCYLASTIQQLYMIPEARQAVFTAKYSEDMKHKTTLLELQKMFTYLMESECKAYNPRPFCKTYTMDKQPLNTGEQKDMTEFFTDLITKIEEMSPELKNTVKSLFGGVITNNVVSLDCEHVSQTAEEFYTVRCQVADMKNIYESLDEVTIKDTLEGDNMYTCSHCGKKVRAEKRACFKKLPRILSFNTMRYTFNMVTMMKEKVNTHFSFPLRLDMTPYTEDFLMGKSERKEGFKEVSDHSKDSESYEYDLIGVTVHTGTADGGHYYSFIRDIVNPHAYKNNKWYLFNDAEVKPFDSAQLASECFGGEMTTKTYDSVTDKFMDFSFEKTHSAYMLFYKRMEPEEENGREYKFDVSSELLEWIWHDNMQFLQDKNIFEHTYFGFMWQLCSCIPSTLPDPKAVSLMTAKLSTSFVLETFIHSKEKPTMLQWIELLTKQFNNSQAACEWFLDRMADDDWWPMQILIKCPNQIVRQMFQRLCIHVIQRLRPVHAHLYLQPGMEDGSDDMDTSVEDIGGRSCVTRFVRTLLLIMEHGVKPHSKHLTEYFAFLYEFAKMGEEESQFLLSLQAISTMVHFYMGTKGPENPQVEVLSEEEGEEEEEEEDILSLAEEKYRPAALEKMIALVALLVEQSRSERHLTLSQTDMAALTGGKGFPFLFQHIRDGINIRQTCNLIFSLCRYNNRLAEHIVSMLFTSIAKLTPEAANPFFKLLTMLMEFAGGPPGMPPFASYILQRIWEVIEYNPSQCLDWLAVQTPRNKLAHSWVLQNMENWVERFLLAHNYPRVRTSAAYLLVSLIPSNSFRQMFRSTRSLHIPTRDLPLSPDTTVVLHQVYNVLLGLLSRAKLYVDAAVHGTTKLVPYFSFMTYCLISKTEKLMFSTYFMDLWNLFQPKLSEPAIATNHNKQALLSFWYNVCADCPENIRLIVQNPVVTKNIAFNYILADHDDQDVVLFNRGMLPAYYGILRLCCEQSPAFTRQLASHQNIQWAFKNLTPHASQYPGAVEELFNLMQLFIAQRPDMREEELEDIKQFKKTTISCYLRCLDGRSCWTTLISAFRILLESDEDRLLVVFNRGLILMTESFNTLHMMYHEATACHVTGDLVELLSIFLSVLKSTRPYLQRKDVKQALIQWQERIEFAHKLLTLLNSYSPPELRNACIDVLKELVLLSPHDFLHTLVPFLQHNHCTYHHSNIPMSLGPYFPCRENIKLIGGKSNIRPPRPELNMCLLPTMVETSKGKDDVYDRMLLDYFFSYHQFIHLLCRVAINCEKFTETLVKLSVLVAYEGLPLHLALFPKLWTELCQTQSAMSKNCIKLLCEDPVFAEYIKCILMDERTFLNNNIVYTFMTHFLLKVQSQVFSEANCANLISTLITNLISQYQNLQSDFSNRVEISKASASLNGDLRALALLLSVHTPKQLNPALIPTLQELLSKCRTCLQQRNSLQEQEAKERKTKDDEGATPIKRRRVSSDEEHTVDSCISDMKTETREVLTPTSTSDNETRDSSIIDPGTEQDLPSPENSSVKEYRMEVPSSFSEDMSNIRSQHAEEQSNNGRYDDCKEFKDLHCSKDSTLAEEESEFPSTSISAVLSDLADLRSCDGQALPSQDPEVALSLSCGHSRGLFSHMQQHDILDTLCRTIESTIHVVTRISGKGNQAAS

Cl.Cn1nc2c(c1CNC(=O)CCl)CCCC2
inactive: [1] -0.177 | [2] -0.0094 | [3] 0.0557 | [4] 0.242 | [5] 0.0436
